Source: PubChem BioAssay AID651699 (Sanford-Burnham Center for Chemical Genomics, 2012)
Out of some 360,000 compounds screened, about 2,100 (0.58%) were called active. The sample as a whole holds a higher share of actives than the screen did. A number with no mark means an inactive call. Cut-off read from the data, not from the text of the source: active = inhibition above about 36%; inactive = the rest.

target: NEDD8-conjugating enzyme Ubc12 (Homo sapiens) + NEDD8-activating enzyme E1 regulatory subunit (Homo sapiens) (UniProt P61081+Q13564); assay: inhibitors of cullin neddylation, primary screen, biochemical, TR-FRET, uHTS, NAE and Ubc12 (AID 651699); details: at 25 µM, hits give high values
Sequence (P61081 whole entry, looked up): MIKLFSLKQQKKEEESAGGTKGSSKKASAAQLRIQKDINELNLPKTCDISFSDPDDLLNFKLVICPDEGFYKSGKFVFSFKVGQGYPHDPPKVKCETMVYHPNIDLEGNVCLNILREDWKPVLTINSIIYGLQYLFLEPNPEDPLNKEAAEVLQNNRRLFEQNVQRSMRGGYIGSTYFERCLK
Sequence (Q13564 whole entry, looked up): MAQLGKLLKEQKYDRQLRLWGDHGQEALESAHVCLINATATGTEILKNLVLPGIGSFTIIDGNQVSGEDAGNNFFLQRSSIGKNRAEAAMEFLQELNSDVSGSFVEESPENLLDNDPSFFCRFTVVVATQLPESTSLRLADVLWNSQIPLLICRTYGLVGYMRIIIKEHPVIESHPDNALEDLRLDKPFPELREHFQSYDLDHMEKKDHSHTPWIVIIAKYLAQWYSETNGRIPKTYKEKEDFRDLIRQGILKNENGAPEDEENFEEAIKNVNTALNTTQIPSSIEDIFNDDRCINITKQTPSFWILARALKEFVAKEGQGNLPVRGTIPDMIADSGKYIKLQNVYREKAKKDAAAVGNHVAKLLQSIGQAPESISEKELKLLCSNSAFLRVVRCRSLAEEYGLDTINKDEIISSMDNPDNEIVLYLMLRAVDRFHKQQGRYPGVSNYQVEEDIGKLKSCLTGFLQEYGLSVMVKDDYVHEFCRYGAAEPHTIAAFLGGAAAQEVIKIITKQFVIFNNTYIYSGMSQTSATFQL

Question: Which inhibition does the source give for Nc1nnnn1CC(=O)N/N=C/c1ccc(-c2cccc(Cl)c2)o1 here?
Answer: 49.1% (active)

Question: Which inhibition does the source give for CNC(=S)NNC(=O)c1oc2nc(-c3ccccc3)cc(-c3ccco3)c2c1N here?
Answer: 29.8%

Question: Cc1c(C2=CCN(S(=O)(=O)c3ccc(Cl)cc3)CC2)c2ccccc2n1C was tested. Which inhibition did it give?
Answer: -207%

Question: With CCOC(=O)c1cn(CC)c2cc(F)c(F)cc2c1=O as the compound, how does the inhibition read?
Answer: 6.4%

Question: With N/C(Cc1ccc([N+](=O)[O-])cc1)=N\OC(=O)C1CCCCC1 as the compound, how does the inhibition read?
Answer: -35.6%

Question: N#Cc1ccc(/C=C2\CCn3c2nc2cc(C(=O)O)ccc2c3=O)cc1 was tested. Which inhibition did it give?
Answer: 63.7% (active)

Question: Which inhibition does the source give for Cc1cc(N)n2nc(-c3ccc(C(C)(C)C)cc3)cc2n1 here?
Answer: 40.5% (active)

Question: For O=C1Nc2ccc([N+](=O)[O-])cc2C1=Nc1cccc(CO)c1, which inhibition is on record?
Answer: -19.4%

Question: CCCCN(C=O)c1c(CC)nc2c(OCc3ccccc3C(=O)OC)cccn12 was tested. Which inhibition did it give?
Answer: 8.99%

Question: With C[N+](C)(C)CCNC(=O)c1c[nH]c2ccccc12 as the compound, how does the inhibition read?
Answer: 16.8%

Question: For CC(C)Cc1nc(Cl)c(C#N)c2c1CCC2, which inhibition is on record?
Answer: -5.13%

Question: With C/C(=N\Nc1nc(N2CCOCC2)nc(N2CCOCC2)n1)c1ccc([N+](=O)[O-])cc1 as the compound, how does the inhibition read?
Answer: -9.47%

Question: Which inhibition does the source give for COc1ccc(/C=C(/NC(=O)c2ccccc2)C(=O)Nc2cccc(C(=O)O)c2)cc1 here?
Answer: -5.87%

Question: With CC(=O)N1c2ccc(S(=O)(=O)N(C)CC(=O)N(C)Cc3ccccc3)cc2CC1C (centres undefined) as the compound, how does the inhibition read?
Answer: 1.96%

Question: How did the inhibition turn out when O=C(CNC(=O)c1ccc(Br)o1)NCC1CCCO1 (centres undefined) was run?
Answer: 10.6%

Question: For CS(=O)(=O)c1ccc2nc(NC(=O)c3ccc(Cl)nc3)sc2c1, which inhibition is on record?
Answer: 65.7% (active)

Question: Which inhibition does the source give for CC(=O)c1c(Nc2ccccc2)sc(C(=O)c2ccccc2)c1C here?
Answer: 5.82%

Question: CCC(C)(C)n1nnnc1C(c1cccs1)N1CCN(c2nc3ccccc3s2)CC1 (centres undefined) was tested. Which inhibition did it give?
Answer: 5%

Question: How did the inhibition turn out when CC(C)c1ccc2oc(=O)cc(CN3CCN(Cc4ccccc4)CC3)c2c1 was run?
Answer: 8.04%

Question: Which inhibition does the source give for O=C(Cn1cc(/C=N/NC(=O)c2cccc(C(F)(F)F)c2)c2ccccc21)Nc1ccc(F)cc1 here?
Answer: 44% (active)

Question: NNC(=O)c1oc2nc(-c3ccccc3)cc(-c3ccco3)c2c1N was tested. Which inhibition did it give?
Answer: 51.2% (active)

Question: For COc1ccc([N+](=O)[O-])cc1C1NN=C(c2cccc3ccccc23)S1 (centres undefined), which inhibition is on record?
Answer: -3.56%

Question: COc1ccc(N2C(=O)CC(Sc3n[nH]c(-c4ccc(C)cc4)n3)C2=O)cc1 (centres undefined) was tested. Which inhibition did it give?
Answer: 0.38%

Question: With O=C(NCCc1ccc(F)cc1)c1n[nH]c2ccccc12 as the compound, how does the inhibition read?
Answer: 9.02%

Question: Which inhibition does the source give for Cc1nc2ccc(S(=O)(=O)NCC(=O)O)cc2s1 here?
Answer: 7.99%

Question: NC(=O)C1(N2CCCCC2)CCN(C(=O)c2ccc(C#Cc3ccccc3)o2)CC1 was tested. Which inhibition did it give?
Answer: -13.2%

Question: How did the inhibition turn out when Cc1ccnc(NC(=O)C(C)N2C(=O)c3ccccc3C2=O)c1 (centres undefined) was run?
Answer: 9.23%

Question: How did the inhibition turn out when COc1cc(NS(=O)(=O)c2ccc3ccccc3c2)c2ncccc2c1 was run?
Answer: 50.3% (active)

Question: Which inhibition does the source give for CCOc1ccc(Cl)cc1-c1cc(C(=O)NCc2cccs2)[nH]n1 here?
Answer: -0.82%

Question: For CCCCCCC(=O)Nc1nc(C)c(-c2csc(Nc3cccc(OC)c3)n2)s1, which inhibition is on record?
Answer: -13.8%

Question: Which inhibition does the source give for COc1ccc(-c2cc(C(=O)N(C)CC(=O)Nc3ccccc3Cl)c3ccccc3n2)cc1OC here?
Answer: 46.6% (active)

Question: COc1cc(C2NC(=O)NC(c3ccccc3)=C2C(C)=O)c(Br)cc1OCC(N)=O (centres undefined) was tested. Which inhibition did it give?
Answer: 9.92%

Question: How did the inhibition turn out when O=C(NCc1cccnc1)Nc1cccc(NC(=O)NCc2cccnc2)c1F was run?
Answer: 2.41%

Question: Which inhibition does the source give for COc1ccc(-c2c(C#Cc3ccsc3)c3cc(-c4ccc(CN5CCOCC5)cc4)ccc3n2C)cc1 here?
Answer: 22.8%

Question: How did the inhibition turn out when CCOC(=O)c1cc(C(C)C)sc1NC(=O)COC(=O)c1nccnc1N was run?
Answer: 45.2% (active)

Question: Which inhibition does the source give for CCCCCn1c(=O)c(C(=O)OCC)c(Cl)c2ccccc21 here?
Answer: 4.01%

Question: For COc1ccc(N2CCN(C(c3cc4ccc(C)cc4[nH]c3=O)c3nnnn3C3CCCC3)CC2)cc1 (centres undefined), which inhibition is on record?
Answer: 8.39%

Question: How did the inhibition turn out when COc1ccccc1N1CCN(C(=O)C(=O)N/N=C/c2ccccc2F)CC1 was run?
Answer: -4.11%

Question: For Cc1ccccc1NC(=O)COc1cccc2c1CCNC2=O, which inhibition is on record?
Answer: -9.32%

Question: Which inhibition does the source give for CCOc1ccc2ccccc2c1/C=N/NC(=O)c1c(C)cc(C)[nH]c1=O here?
Answer: -12.9%

Question: Which inhibition does the source give for COc1ccc(Br)cc1/C=N/Nc1ccc(Cl)c(C(=O)O)c1 here?
Answer: 45.1% (active)

Question: How did the inhibition turn out when CC(C)CN(C(=O)COC(=O)c1ccc2ccccc2c1)c1c(N)n(Cc2ccccc2)c(=O)[nH]c1=O was run?
Answer: 3.53%

Question: With Cc1noc(C)c1C(=O)OCC(=O)N1CCN(S(=O)(=O)c2ccc3ccccc3c2)CC1 as the compound, how does the inhibition read?
Answer: -4.19%

Question: For CC(C)=CCc1ccc(O)c(=O)cc1C(C)C, which inhibition is on record?
Answer: 1.77%

Question: How did the inhibition turn out when CC1=CC(C)(C)N(C(=O)CSc2nnc(-c3ccccc3)o2)c2ccc(C)cc21 was run?
Answer: -0.38%

Question: How did the inhibition turn out when CCCCc1cc2c(s1)CCCC/C2=N/O was run?
Answer: -11.4%

Question: For CC(C(=O)NC1CCCCC1)N1C(=O)c2cccc3cccc1c23 (centres undefined), which inhibition is on record?
Answer: 39.6% (active)

Question: Which inhibition does the source give for CC(=O)c1ccc(Nc2nc(C(N)c3ccccc3)cs2)cc1 (centres undefined) here?
Answer: 41.1% (active)

Question: Which inhibition does the source give for CCN1CCCC1CNc1ncnc2c1[nH]c1ccc(F)cc12 (centres undefined) here?
Answer: 37% (active)

Question: How did the inhibition turn out when COc1ccc(OC)c(NC(=O)CSc2nc(N)c(-c3ccccc3)c(=O)[nH]2)c1 was run?
Answer: 26.4%

Question: How did the inhibition turn out when COc1ccccc1-c1cc(NC(C)=O)c2ncc(-c3ccc(F)cc3)n2c1 was run?
Answer: 38.6%

Question: How did the inhibition turn out when COc1ccc(C2c3[nH]c4ccccc4c3CCN2CCCn2cccn2)cc1C (centres undefined) was run?
Answer: 49.4% (active)

Question: How did the inhibition turn out when CC(C)CC1(C)NC(=O)N(CC(=O)Nc2ccc3c(c2)OCCO3)C1=O (centres undefined) was run?
Answer: -8.52%

Question: COc1ccc(Cl)cc1NC(=O)CN(C)C(=O)c1cn(-c2ccccc2)nc1-c1cccs1 was tested. Which inhibition did it give?
Answer: -140%

Question: Which inhibition does the source give for O=C(NNC(=O)C1CCC1)c1ccccc1 here?
Answer: -19.3%

Question: How did the inhibition turn out when CC(C)(C)OC(=O)C[C@@H]1C/C=C\C[C@@H](CC(=O)N[C@H](CO)Cc2ccccc2)C(=O)NCCOC1=O was run?
Answer: -4.28%

Question: With CCOc1ccc(C2c3[nH]c4ccccc4c3CCN2Cc2cccn2-c2ncccn2)cc1 (centres undefined) as the compound, how does the inhibition read?
Answer: 16.1%

Question: CCSC1=NCCN1C(=O)c1ccc(S(=O)(=O)N(CC)CC)cc1 was tested. Which inhibition did it give?
Answer: -10.5%

Question: Which inhibition does the source give for CNC(=O)c1csc(Cc2c(Cl)sc3ccc(Cl)cc23)n1 here?
Answer: -6.49%

Question: COc1ccc(C2CC(c3cccs3)=NN2C(=O)COC(=O)c2cc3ccccc3cc2O)cc1OC (centres undefined) was tested. Which inhibition did it give?
Answer: 0.97%

Question: CC(NC(=O)CN1CCN(Cc2ccc(Cl)cc2)C1=O)c1ccc2c(c1)OCCO2 (centres undefined) was tested. Which inhibition did it give?
Answer: -6.96%

Question: COc1ccc(OC)c(C(C)NC(=S)Nc2ccc(S(=O)(=O)Nc3ncccn3)cc2)c1 (centres undefined) was tested. Which inhibition did it give?
Answer: 5.42%

Question: For Cc1cc(C)c(C=NNc2nc3c([nH]2)c(=O)n(C)c(=O)n3C)c(C)c1, which inhibition is on record?
Answer: 39.2% (active)

Question: How did the inhibition turn out when O=C(NNc1c2ccccc2nc2ccccc12)c1cc2ccccc2cc1O was run?
Answer: -10.9%

Question: With O=c1cc(CN2CCCCCCC2)c2c(ccc3ccccc32)o1 as the compound, how does the inhibition read?
Answer: 47.4% (active)

Question: COc1ccc(NC(=O)C2=NNC(=O)CC2)cc1S(=O)(=O)N1CCCCC1 was tested. Which inhibition did it give?
Answer: -1.74%

Question: With CC(=O)NC1CCN(CC(=O)Nc2nccs2)CC1 as the compound, how does the inhibition read?
Answer: -3.21%

Question: Which inhibition does the source give for CC(=O)Nc1ccc(S(=O)(=O)N(CCc2ccccc2)CC(=O)N/N=C/c2ccc(C(=O)O)cc2)cc1 here?
Answer: -5.24%

Question: COc1ccc(CCNC(=O)CCCCCNC(=O)N2CCn3c2nc2ccccc23)cc1OC was tested. Which inhibition did it give?
Answer: 7.99%

Question: How did the inhibition turn out when CCOc1ccc(C2c3[nH]c4ccccc4c3CCN2Cc2cn(CC)nc2C)cc1 (centres undefined) was run?
Answer: 22.4%

Question: For CC1=C(C(=O)OCC2CCCCC2)C(c2ccc(F)cc2)NC(=O)N1 (centres undefined), which inhibition is on record?
Answer: 10.3%

Question: With Cc1cc(C)c2[nH]c(=O)c(CN(Cc3ccccc3)C(=S)NCCCN(C)C)cc2c1 as the compound, how does the inhibition read?
Answer: 2.15%

Question: With COCOCCn1cc(CN2CCS(=O)(=O)N(Cc3ccc(-c4ccc(OC)cc4)cc3)C(CC(C)C)C2=O)nn1 (centres undefined) as the compound, how does the inhibition read?
Answer: -8.33%

Question: O=C(N/N=C/c1ccccc1O)C1CCCC1 was tested. Which inhibition did it give?
Answer: 44.9% (active)

Question: Which inhibition does the source give for CN(C)c1ccc2c(=O)[nH][nH]c(=O)c2c1 here?
Answer: 33.3%

Question: With COCCn1nnnc1C(c1cc2ccc(OC)cc2[nH]c1=O)N1CCc2ccccc2C1 (centres undefined) as the compound, how does the inhibition read?
Answer: -11.9%

Question: For COc1ccccc1N(C)S(=O)(=O)c1ccc(Cl)c(C(=O)Nc2ccncc2)c1, which inhibition is on record?
Answer: 13.9%

Question: Cc1ccc(NC(=O)CN(C)C(=O)COC(=O)c2nccnc2N)cc1 was tested. Which inhibition did it give?
Answer: 57.4% (active)

Question: How did the inhibition turn out when COc1ccc(N2CC(C(=O)N[C@@H](C)C(=O)N3CCCCC3)CC2=O)cc1 (some centres undefined) was run?
Answer: -5.41%

Question: How did the inhibition turn out when CCOc1ccc2[nH]c(=O)c(C(c3nnnn3CCOC)N3CCOCC3)cc2c1 (centres undefined) was run?
Answer: 46% (active)

Question: How did the inhibition turn out when COc1ccc2c(c1)C(C)=CC(C)(C)N2C(=O)CNCc1ccc2c(c1)OCO2 was run?
Answer: -2.09%

Question: For O=C(CCN1C(=O)c2ccccc2C1=O)C1=NN[C@@H]2C(=O)N(c3ccc(F)cc3)C(=O)[C@H]12, which inhibition is on record?
Answer: -15%

Question: COCCNC(=O)c1ccc2nc(Cc3ccc(OC)c(OC)c3)oc2c1 was tested. Which inhibition did it give?
Answer: -5.61%

Question: CC1CCC2CCCCC2N1C(=O)c1cc([N+](=O)[O-])cc([N+](=O)[O-])c1 (centres undefined) was tested. Which inhibition did it give?
Answer: -35.2%
